Reference: PubChem BioAssay (EPA / NIEHS)
Where “and” joins values, the source holds several entries; their conditions need not be identical. Identical values can stand only once. Results filed as inconclusive are left out. More than one record can exist for a structure, and the calls need not agree. Calls of active or inactive are those of the source. Rule for the calls, unless noted: active = hit-call score of the fitted dose curve at least 0.9, where 1 is the maximum; inactive = score below 0.9.

How the values were obtained:
[1] = biological target: Nuclear respiratory factor 1 (Homo sapiens) (UniProt Q16656); assay: ATG_NRF1_CIS: Attagene CIS-FACTORIAL HepG2 Assay for human Nuclear Respiratory Factor 1 (NRF1) Orphan Gene (AID 2282987); conditions: HepG2 NRF1 cis-element reporter, Attagene multiplex; actives raise or lower the signal
Chain of Nuclear respiratory factor 1 (Homo sapiens) (Q16656 whole entry, looked up, the tested form may be a part): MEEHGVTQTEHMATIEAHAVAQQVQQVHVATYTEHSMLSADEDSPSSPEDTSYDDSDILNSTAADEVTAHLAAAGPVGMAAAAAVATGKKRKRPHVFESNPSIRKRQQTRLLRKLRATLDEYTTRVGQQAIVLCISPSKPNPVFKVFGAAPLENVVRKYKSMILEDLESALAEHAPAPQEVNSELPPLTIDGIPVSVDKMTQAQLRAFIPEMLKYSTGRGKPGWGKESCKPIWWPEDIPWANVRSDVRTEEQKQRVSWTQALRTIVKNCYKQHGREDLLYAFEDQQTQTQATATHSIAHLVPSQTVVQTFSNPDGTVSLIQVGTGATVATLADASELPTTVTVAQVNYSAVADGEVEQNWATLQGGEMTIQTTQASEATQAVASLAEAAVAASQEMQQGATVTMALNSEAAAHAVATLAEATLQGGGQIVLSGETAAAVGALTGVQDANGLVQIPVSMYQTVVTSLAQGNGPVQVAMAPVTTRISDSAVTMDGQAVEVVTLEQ
Method in brief: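 Cells (HepG2, transient MRTU transfection) are exposed to compound for 24 h, then RNA isolated and reporter mRNA amplified and fluorescently labelled. Fragments are separated by capillary electrophoresis; signal change is fitted bidirectionally relative to DMSO.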

[2] = ATG_NFI_CIS: Attagene CIS-FACTORIAL HepG2 Assay for human Nuclear Factor I (NFI) (AID 2282989); conditions: HepG2 cis-regulatory reporter, NFI response element transcription; actives raise or lower the signal
Method in brief: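 Reporter transcripts were measured by RT-PCR with fluorescent primer extension and capillary electrophoresis 24 h post-treatment. HepG2 cells carried transiently transfected cis-regulated reporter constructs reporting endogenous factor activity; gain or loss fitted against DMSO baseline.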

[3] = biological target: Myc proto-oncogene protein (Homo sapiens) (UniProt P01106); assay: ATG_Myc_CIS: Attagene CIS-FACTORIAL HepG2 Assay for human Myelocytomatosis (Myc) Proto-Oncogene Transcription Factor (AID 2282990); conditions: HepG2, Attagene cis-reporter transcription factor activity; actives raise or lower the signal
Chain of Myc proto-oncogene protein (Homo sapiens) (P01106 whole entry, looked up, the tested form may be a part): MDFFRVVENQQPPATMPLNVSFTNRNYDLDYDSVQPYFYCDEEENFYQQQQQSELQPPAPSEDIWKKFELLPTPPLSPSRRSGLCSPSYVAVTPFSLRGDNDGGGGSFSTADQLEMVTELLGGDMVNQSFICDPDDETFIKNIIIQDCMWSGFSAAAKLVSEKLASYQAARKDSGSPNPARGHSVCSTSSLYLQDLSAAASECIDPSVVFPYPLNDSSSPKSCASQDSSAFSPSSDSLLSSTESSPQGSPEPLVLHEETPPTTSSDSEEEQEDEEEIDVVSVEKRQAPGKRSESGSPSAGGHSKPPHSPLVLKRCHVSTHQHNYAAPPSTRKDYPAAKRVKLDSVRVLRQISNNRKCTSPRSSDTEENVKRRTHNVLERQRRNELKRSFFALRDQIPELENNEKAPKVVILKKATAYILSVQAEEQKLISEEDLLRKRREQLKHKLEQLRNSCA
Method in brief: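 Read-out: fluorescent reporter mRNA fragments resolved by capillary electrophoresis after RT-PCR. Human HepG2 liver cells carried transfected cis-element reporter units and were dosed for 24 h. Gain or loss of signal fitted relative to DMSO baseline.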

[4] = ATG_NF_kB_CIS: Attagene CIS-FACTORIAL HepG2 Assay for human Nuclear Factor Kappa B (NF-kB) (AID 2282991); conditions: HepG2 Attagene cis-factorial NF-kB reporter mRNA; actives raise or lower the signal
Method in brief: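 Measures mRNA induction of an NF-kB-responsive cis-element reporter in HepG2 cells transfected with multiple reporter units, sampled 24 h post-dosing; quantified by fluorescence after RT-PCR and capillary electrophoresis, fitted for activation or inhibition against DMSO.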

[5] = ATG_NRF2_ARE_CIS: Attagene CIS-FACTORIAL HepG2 Assay for human Nuclear Factor Erythroid 2 Related Factor 2 (NFR2) response to Antioxidant Response Elements (ARE) (AID 2282992); conditions: HepG2 Attagene ARE/NRF2 reporter, transcription factor activity; actives raise or lower the signal;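 for AC50: reporter mRNA level measured by RT-PCR and capillary electrophoresis fluorescence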
Method in brief: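 Transient MRTU transfection of HepG2; 24 h compound exposure; TriZol RNA, RT with oligo(dT), PCR, 6-FAM primer extension, HpaI cut, CE. Bidirectional fit vs DMSO.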

[6] = ATG_Oct_MLP_CIS: Attagene CIS-FACTORIAL HepG2 Assay for human Octamer-Binding Transcription Factor (Oct) (AID 2282993); conditions: HepG2 Attagene cis-factorial Oct reporter, mRNA; actives raise or lower the signal
Method in brief: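 Readout is reporter transcript level from RT-PCR with fluorescent primer extension and capillary electrophoresis, fitted in both directions against DMSO. Transfected HepG2 reporter units report endogenous factor activity after 24 h dosing.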

[7] = biological target: Cellular tumor antigen p53 (Homo sapiens) (UniProt P04637); assay: ATG_p53_CIS: Attagene CIS-FACTORIAL HepG2 Assay for human p53 Transcription Factor (AID 2282994); conditions: HepG2 p53 cis-element reporter, Attagene mRNA; actives raise or lower the signal
Chain of Cellular tumor antigen p53 (Homo sapiens) (P04637 whole entry, looked up): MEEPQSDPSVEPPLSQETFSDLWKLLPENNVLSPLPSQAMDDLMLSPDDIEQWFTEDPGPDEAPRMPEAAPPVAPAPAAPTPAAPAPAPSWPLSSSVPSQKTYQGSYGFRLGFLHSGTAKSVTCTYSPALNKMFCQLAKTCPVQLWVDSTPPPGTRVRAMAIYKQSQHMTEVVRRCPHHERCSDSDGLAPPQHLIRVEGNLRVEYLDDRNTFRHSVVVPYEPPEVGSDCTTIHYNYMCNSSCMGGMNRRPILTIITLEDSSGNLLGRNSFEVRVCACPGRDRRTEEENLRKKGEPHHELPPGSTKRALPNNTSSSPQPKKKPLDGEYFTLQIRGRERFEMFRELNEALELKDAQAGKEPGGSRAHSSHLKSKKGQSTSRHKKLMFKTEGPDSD
Method in brief: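 HepG2, transient MRTU transfection (cis promoter elements, endogenous TFs); 24 h dosing; RNA isolation, RT-PCR, 6-FAM primer extension, HpaI digest, CE fluorescence; bidirectional fit vs DMSO.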

[8] = BSK_3C_uPAR: BioMAP Diversity Plus: 3C Assay for Urokinase-type plasminogen activator receptor (uPAR) Biomarker Activity (AID 2282998); conditions: BioMAP 3C HUVEC, uPAR biomarker ELISA; actives raise or lower the signal
Method in brief: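 Cell-surface uPAR on HUVEC (3C system) read by ELISA at 24 h post-treatment, with DMSO as baseline and fitting in both directions. Parallel cultures stained with SRB to flag overt cytotoxicity.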

[9] = BSK_3C_VCAM1: BioMAP Diversity Plus: 3C Assay for Vascular cell adhesion molecule 1 (VCAM1) Biomarker Activity (AID 2282999); conditions: BioMAP 3C HUVEC, VCAM1 ELISA, cytokine-stimulated; actives raise or lower the signal
Method in brief: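 Human umbilical vein endothelial cells (3C system), biomarker read by ELISA 24 h after dosing; bidirectional fit against DMSO baseline. Cytotoxicity tracked by SRB total-protein staining in parallel cultures at biomarker time.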

[10] = BSK_4H_Eotaxin3: BioMAP Diversity Plus: 4H Assay for Eotaxin 3 Biomarker Activity (AID 2283000); conditions: primary human endothelial cells (HUVEC); actives raise or lower the signal
Method in brief: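 Endothelial primary cells (human umbilical vein) exposed to compound for 24 h. ELISA detection of Eotaxin-3.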

[11] = biological target: human Peroxisome Proliferator-activated Receptor alpha (PPARa), PPARA (gene 5465) (UniProt Q07869); assay: ATG_PPARa_TRANS: Attagene TRANS-FACTORIAL HepG2 Assay for human Peroxisome Proliferator-activated Receptor alpha (PPARa) (AID 2283001; active = hit-call score of the fitted dose curve at least 0.9, where 1 is the maximum;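 for AC50: potency for gain of reporter signal over DMSO so agonist or activator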)
Chain of human Peroxisome Proliferator-activated Receptor alpha (PPARa), PPARA (gene 5465) (Q07869 whole entry, looked up, the tested form may be a part): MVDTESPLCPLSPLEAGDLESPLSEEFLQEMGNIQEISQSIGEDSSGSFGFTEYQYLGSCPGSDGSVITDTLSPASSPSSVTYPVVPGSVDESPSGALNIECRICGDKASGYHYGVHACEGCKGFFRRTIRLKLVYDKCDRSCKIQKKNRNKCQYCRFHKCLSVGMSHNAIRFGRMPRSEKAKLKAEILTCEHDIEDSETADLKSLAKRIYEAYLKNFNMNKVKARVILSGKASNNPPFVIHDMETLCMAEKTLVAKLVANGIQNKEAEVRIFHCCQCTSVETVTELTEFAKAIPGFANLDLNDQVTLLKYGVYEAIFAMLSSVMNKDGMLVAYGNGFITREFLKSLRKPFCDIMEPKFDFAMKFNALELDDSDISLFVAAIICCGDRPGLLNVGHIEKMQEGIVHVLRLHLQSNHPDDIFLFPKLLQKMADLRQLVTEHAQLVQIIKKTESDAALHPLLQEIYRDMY
Method in brief: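 HepG2 cells transiently transfected with multiplexed GAL4-UAS reporters driven by exogenous chimeric NR-Gal4 proteins; reporter mRNA measured after 24 h dosing. Read-out by RT-PCR, 6-FAM labelling, HpaI digestion and capillary electrophoresis; gain of signal versus DMSO.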

[12] = biological target: human Peroxisome Proliferator-activated Receptor delta (PPARd), PPARD (gene 5467) (UniProt Q03181); assay: ATG_PPARd_TRANS: Attagene TRANS-FACTORIAL HepG2 Assay for human Peroxisome Proliferator-activated Receptor delta (PPARd) (AID 2283002; active = hit-call score of the fitted dose curve at least 0.9, where 1 is the maximum)
Chain of human Peroxisome Proliferator-activated Receptor delta (PPARd), PPARD (gene 5467) (Q03181 whole entry, looked up, the tested form may be a part): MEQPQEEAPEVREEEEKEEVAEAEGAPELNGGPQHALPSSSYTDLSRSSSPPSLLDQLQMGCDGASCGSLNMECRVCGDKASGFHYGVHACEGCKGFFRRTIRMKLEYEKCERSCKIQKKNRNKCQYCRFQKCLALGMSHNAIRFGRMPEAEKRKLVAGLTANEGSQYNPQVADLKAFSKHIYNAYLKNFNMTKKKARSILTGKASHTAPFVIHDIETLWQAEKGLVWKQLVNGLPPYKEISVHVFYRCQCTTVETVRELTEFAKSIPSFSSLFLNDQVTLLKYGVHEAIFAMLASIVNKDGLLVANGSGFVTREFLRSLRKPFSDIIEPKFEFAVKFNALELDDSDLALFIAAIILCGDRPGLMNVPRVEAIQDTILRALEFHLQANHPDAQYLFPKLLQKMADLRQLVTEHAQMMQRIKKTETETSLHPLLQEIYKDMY
Method in brief: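 Read-out: reporter mRNA induction, quantified by fluorescent RT-PCR products resolved by capillary electrophoresis. Human HepG2 liver cells carried transiently transfected Gal4-UAS reporter constructs with chimeric NR-Gal4 fusions. Cells were dosed for 24 h; DMSO served as baseline.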

[13] = biological target: human Retinoic Acid Receptor beta (RARb), RARB (gene 5915) (UniProt P10826); assay: ATG_RARb_TRANS: Attagene TRANS-FACTORIAL HepG2 Assay for human Retinoic Acid Receptor beta (AID 2283004; active = hit-call score of the fitted dose curve at least 0.9, where 1 is the maximum)
Chain of human Retinoic Acid Receptor beta (RARb), RARB (gene 5915) (P10826 whole entry, looked up, the tested form may be a part): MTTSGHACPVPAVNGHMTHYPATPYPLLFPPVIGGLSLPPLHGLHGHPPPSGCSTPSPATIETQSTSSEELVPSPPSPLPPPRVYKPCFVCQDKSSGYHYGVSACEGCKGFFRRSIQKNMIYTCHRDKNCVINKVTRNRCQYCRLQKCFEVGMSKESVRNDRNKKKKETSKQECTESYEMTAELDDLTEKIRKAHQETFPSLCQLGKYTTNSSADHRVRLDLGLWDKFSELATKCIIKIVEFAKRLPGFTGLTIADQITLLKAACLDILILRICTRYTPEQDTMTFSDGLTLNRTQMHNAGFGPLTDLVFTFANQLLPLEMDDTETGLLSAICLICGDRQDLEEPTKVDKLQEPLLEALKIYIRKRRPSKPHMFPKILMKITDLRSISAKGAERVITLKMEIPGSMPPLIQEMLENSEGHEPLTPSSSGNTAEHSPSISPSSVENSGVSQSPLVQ
Method in brief: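 HepG2, transient MRTU transfection, NR–Gal4 chimera, 24 h treatment; RT-PCR plus CE fluorescence detection of reporter mRNA; gain of signal vs DMSO.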

[14] = BSK_3C_Proliferation: Cell Proliferation Assessment in the BioMAP Diversity Plus: 3C Assay (AID 2283006); conditions: primary human endothelial cells (HUVEC);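 for AC50: potency may reflect either rise or fall in cell number versus DMSO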
Method in brief: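 Read-out is total protein by SRB absorbance at 560 nm, taken as a proxy for relative cell number. Primary human umbilical vein endothelium cultured below confluence was dosed for 48 h, TCA-fixed and SRB-stained; curves were fitted bidirectionally versus DMSO.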

[15] = biological target: Peroxisome proliferator-activated receptor gamma (Homo sapiens) (UniProt P37231); assay: ATG_PPARg_TRANS: Attagene TRANS-FACTORIAL HepG2 Assay for human Peroxisome Proliferator-activated Receptor-gamma (PPARg) (AID 2283007; active = hit-call score of the fitted dose curve at least 0.9, where 1 is the maximum)
Chain of Peroxisome proliferator-activated receptor gamma (Homo sapiens) (P37231 whole entry, looked up, the tested form may be a part): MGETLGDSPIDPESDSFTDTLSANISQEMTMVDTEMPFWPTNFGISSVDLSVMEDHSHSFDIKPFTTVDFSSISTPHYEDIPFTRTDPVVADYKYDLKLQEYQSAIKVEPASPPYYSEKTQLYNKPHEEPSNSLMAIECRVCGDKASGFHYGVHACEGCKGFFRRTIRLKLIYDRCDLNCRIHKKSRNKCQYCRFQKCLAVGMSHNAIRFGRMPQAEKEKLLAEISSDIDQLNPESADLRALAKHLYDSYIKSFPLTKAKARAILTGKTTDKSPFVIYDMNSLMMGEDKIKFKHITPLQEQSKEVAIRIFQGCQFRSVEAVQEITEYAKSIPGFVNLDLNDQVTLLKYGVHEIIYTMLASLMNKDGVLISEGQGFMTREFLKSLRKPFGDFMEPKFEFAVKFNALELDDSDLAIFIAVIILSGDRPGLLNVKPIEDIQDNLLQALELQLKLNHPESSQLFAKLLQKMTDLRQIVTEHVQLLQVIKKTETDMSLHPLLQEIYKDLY
Method in brief: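 Gain-of-signal endpoint relative to DMSO, derived from reporter mRNA levels quantified by RT-PCR and capillary electrophoresis. Cells were HepG2 transiently expressing a chimeric NR-Gal4 construct with GAL4-UAS reporters, exposed to chemicals for 24 h.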

[16] = biological target: Retinoic acid receptor alpha (Homo sapiens) (UniProt P10276); assay: ATG_RARa_TRANS: Attagene TRANS-FACTORIAL HepG2 Assay for human Retinoic Acid Receptor alpha (RARa) (AID 2283005; active = hit-call score of the fitted dose curve at least 0.9, where 1 is the maximum)
Chain of Retinoic acid receptor alpha (Homo sapiens) (P10276 whole entry, looked up, the tested form may be a part): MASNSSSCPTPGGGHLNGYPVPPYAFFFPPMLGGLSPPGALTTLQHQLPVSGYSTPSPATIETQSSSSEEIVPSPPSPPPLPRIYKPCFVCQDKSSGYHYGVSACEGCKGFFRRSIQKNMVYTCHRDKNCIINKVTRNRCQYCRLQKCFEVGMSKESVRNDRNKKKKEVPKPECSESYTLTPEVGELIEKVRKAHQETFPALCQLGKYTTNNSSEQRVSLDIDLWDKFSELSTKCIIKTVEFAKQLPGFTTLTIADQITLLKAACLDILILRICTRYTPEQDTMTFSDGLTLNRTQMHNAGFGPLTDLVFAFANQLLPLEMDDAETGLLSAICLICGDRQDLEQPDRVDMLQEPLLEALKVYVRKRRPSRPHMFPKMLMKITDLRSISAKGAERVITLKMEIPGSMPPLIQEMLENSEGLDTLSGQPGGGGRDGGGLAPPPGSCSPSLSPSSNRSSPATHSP
Method in brief: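 HepG2 transiently transfected with multiplex GAL4-UAS reporter units including a human RARa–GAL4 chimera; 24 h compound exposure. Reporter mRNA quantified by RT-PCR, 6-FAM labeling and capillary electrophoresis; gain of signal versus DMSO.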

[17] = biological target: Nuclear receptor subfamily 1 group I member 2 (Homo sapiens) (UniProt O75469); assay: ATG_PXR_TRANS: Attagene TRANS-FACTORIAL HepG2 Assay for human Pregnane X Receptor (PXR) (AID 2283008; active = hit-call score of the fitted dose curve at least 0.9, where 1 is the maximum)
Chain of Nuclear receptor subfamily 1 group I member 2 (Homo sapiens) (O75469 whole entry, looked up, the tested form may be a part): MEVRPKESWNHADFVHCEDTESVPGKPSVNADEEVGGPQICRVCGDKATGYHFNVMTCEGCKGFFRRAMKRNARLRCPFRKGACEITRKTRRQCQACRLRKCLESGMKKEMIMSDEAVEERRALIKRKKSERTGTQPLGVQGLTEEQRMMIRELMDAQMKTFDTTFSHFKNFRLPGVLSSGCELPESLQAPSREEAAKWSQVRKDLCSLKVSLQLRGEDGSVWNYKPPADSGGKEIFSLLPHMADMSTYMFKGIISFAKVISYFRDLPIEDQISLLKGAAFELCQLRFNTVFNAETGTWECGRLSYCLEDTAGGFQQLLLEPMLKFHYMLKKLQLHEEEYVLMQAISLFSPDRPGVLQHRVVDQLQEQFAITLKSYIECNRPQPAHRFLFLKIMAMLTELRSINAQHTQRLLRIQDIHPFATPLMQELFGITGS
Method in brief: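 Read-out is fluorescence of labelled reporter cDNA fragments separated by capillary electrophoresis after RT-PCR and HpaI digestion. Source: HepG2 cells carrying PXR-GAL4/UAS reporter constructs, treated 24 h; activity fitted upward relative to DMSO.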

[18] = biological target: human Retinoic Acid Receptor gamma (RARg), RARG (gene 5916) (UniProt P13631); assay: ATG_RARg_TRANS: Attagene TRANS-FACTORIAL HepG2 Assay for human Retinoic Acid Receptor gamma (RARg) (AID 2283009; active = hit-call score of the fitted dose curve at least 0.9, where 1 is the maximum;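 for AC50: AC50 is for reporter induction above DMSO meaning RARg activation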)
Chain of human Retinoic Acid Receptor gamma (RARg), RARG (gene 5916) (P13631 whole entry, looked up): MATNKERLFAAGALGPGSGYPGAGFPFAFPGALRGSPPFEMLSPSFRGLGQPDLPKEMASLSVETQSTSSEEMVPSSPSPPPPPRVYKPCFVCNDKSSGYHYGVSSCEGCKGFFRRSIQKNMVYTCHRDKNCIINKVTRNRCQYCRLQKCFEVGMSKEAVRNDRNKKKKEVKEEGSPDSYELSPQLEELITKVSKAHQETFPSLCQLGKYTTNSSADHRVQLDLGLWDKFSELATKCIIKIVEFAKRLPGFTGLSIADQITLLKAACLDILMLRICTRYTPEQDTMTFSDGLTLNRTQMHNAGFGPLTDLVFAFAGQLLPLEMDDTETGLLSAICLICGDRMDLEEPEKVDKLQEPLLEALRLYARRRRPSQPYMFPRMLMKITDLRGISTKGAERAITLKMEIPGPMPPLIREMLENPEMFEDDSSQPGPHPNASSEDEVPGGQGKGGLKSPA
Method in brief: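 Transient transfection of HepG2 with multi-reporter constructs, then 24 h chemical treatment. Total RNA isolated, reverse-transcribed, PCR-amplified, fluorescently labelled and resolved by capillary electrophoresis; activity scored as mRNA induction versus DMSO.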

[19] = BSK_3C_TissueFactor: BioMAP Diversity Plus: 3C Assay for Tissue Factor Biomarker Activity (AID 2282997); conditions: BioMAP 3C HUVEC, tissue factor biomarker readout; actives raise or lower the signal
Method in brief: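 Values derive from bidirectional curve fitting against DMSO of Tissue Factor ELISA signals, taken 24 h after dosing primary human umbilical vein endothelial cells.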

[20] = read-out: Intercellular Adhesion Molecule 1 (ICAM1), ICAM1 (gene 3383); assay: BSK_3C_ICAM1: BioMAP Diversity Plus: 3C Assay for Intercellular Adhesion Molecule 1 (ICAM1) Biomarker Activity (AID 2283003); conditions: primary human endothelial cells (HUVEC); actives raise or lower the signal
Method in brief: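 ICAM-1 levels measured by ELISA after HUVEC cultures in the 3C system had been dosed for 24 h. Gain or loss of signal relative to DMSO was fitted in both directions.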

Measured: AC50

Cc1ccc(O)c(C)c1
active: [5] 7.51 µM
not listed: [16] | [17] | [18] | [19] | [20]
inactive: all other assays above

O=C(NC(=O)c1c(F)cccc1F)Nc1cc(Cl)c(OC(F)(F)C(F)F)c(Cl)c1
not listed: [13] | [19] | [20]
inactive: all other assays above

O=C(O)C(F)(F)C(F)(F)C(F)(F)C(F)(F)C(F)(F)C(F)(F)C(F)(F)C(F)(F)C(F)(F)F
inactive: [1] | [2] | [3] | [4] | [6] | [7] | [9] | [12] | [13] | [16] | [17] | [18]
active: [5] 59.6 µM and 12.3 µM and 24.7 µM | [6] 45.5 µM and 50 µM | [7] 46.9 µM and 69.4 µM | [9] 56.8 µM and 53.1 µM | [10] 29.9 µM and 49.3 µM and 51.1 µM | [11] 33.4 µM and 24.7 µM and 23.9 µM | [14] 36.3 µM and 46.6 µM and 45.4 µM | [15] 52.1 µM and 12.9 µM | [17] 45.7 µM and 60.9 µM | [18] 33.4 µM

Oc1c(Cl)c(Cl)c(Cl)c(Cl)c1Cl
active: [1] 12.5 µM and 25.7 µM | [2] 27.4 µM and 51 µM | [3] 50 µM and 91.9 µM | [4] 9.11 µM | [5] 13.7 µM and 12.5 µM and 2.62 µM | [6] 31.1 µM and 11.4 µM and 73.1 µM | [7] 51 µM | [19] 26.9 µM | [9] 10.2 µM and 32.3 µM | [10] 17 µM and 9.54 µM | [14] 15.4 µM and 14.7 µM | [15] 4.28 µM and 2.53 µM and 7.91 µM | [17] 13.8 µM and 3.3 µM
inactive: [1] | [2] | [3] | [4] | [7] | [19] | [11] | [16] | [17] | [18]

CCCCCCCCOC(=O)c1ccccc1C(=O)OCCCCCCCC
active: [10] 14 µM | [15] 38.4 µM
not listed: [8] | [12] | [13] | [18] | [20]
inactive: all other assays above

CCCCCCCCCc1ccc(O)cc1
inactive: [1] | [2] | [3] | [4] | [6] | [7] | [12] | [13] | [16] | [17] | [18]
active: [1] 174 µM | [3] 69 µM | [4] 68.8 µM | [5] 11.1 µM and 26.6 µM and 14.3 µM | [8] 15.5 µM | [9] 13.8 µM | [10] 15.2 µM | [11] 33.4 µM and 21.6 µM and 16.9 µM | [12] 25.5 µM and 33.4 µM | [14] 11.2 µM | [15] 33.4 µM and 25.1 µM and 9.23 µM | [17] 21.2 µM

CC#Cc1cc(C)nc(Nc2ccccc2)n1
active: [5] 56.5 µM | [11] 606 nM | [14] 17.9 µM | [15] 6.26 µM
not listed: [13] | [16] | [18]
inactive: all other assays above

C=CC(=O)NCNC(=O)C=C
active: [4] 100 µM | [5] 61.1 µM
not listed: [8] | [12] | [13] | [16] | [17] | [18]
inactive: all other assays above

CCOC(=O)C(O)(c1ccc(Cl)cc1)c1ccc(Cl)cc1
active: [19] 33.5 µM | [9] 34.7 µM | [10] 34.6 µM | [14] 30.1 µM | [15] 11.1 µM | [17] 18.3 µM
not listed: [8] | [11] | [13] | [16] | [20]
inactive: all other assays above

Clc1ccc(C(c2ccccc2Cl)C(Cl)(Cl)Cl)cc1 (stereo not drawn)
active: [1] 120 µM | [2] 107 µM and 70.5 µM | [3] 111 µM | [5] 41.4 µM and 39.6 µM and 21.3 µM | [6] 70.5 µM and 104 µM and 42.3 µM | [19] 20.9 µM | [9] 21 µM | [10] 20.3 µM | [14] 7.61 µM | [17] 3.39 µM and 2.82 µM and 3.97 µM
inactive: [1] | [2] | [3] | [4] | [5] | [6] | [7] | [11] | [12] | [15] | [17] | [18]
